DAX1 inh-1: inhibitors of DAX1 repression of SF-1 activated StAR promoter. AID 652010. HEK293T StAR-luciferase reporter, SF-1/DAX-1 repression relief. inhibition, % at 6.8 µM. 370,000 tested, 1.1% active;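 active = inhibition above the mean over all tested compounds plus 3 SD, cut at about 3.6% in these data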;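 note: higher inhibition means more luminescence from relief of DAX-1 repression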
SMARCA2 act: activators of SMARCA2 function | MG213 cells, MMTV-luciferase reporter, dexamethasone, overnight | 370,000 tested, 1% active | activation, % at 9.1 µM; in the data active = activation above about 7.8%
ssDAF12 agonist: S. stercoralis DAF-12 activation, primary screen; 370,000 tested, 1% active; activation, % at 6.8 µM; HEK293 ssDAF-12/GRIP1 lit1-tk-luc reporter, luminescence; % of 3 µM dafachronic acid response;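 active = activation above the mean over all tested compounds plus 3 SD, cut at about 0.9% in these data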
DAX1 inh-2: inhibits human nuclear receptor DAX1; P51843; HEK293 Gal4-DAX1 luciferase reporter, luminescence; inhibition, % at 6.75 µM; 340,000 tested, 0.99% active; AID 504766;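 active = inhibition above the mean over all tested compounds plus 3 SD, cut at about 4.2% in these data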;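 note: inhibition shows as a rise in luminescence from relieved DAX1 repression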
Target sequence (P51843 207-470 limits assumed): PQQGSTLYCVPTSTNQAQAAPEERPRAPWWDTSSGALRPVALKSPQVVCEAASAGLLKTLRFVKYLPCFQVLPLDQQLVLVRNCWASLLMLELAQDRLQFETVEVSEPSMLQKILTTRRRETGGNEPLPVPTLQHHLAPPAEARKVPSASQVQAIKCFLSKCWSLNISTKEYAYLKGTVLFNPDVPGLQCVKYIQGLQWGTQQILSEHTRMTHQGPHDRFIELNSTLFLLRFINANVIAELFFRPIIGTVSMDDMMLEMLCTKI
hgDAF-12 ag: hgDAF-12 agonism, primary luciferase screen | activation, % at 6.8 µM | 370,000 tested, 1.8% active | HEK293 GAL4-hgDAF12 UAS-luciferase reporter, agonist luminescence; normalized to butyrate control;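 active = activation above a cutoff set at the mean of all screened compounds plus 3 SD, cut at about 10% in these data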
hcDAF-12 act: activators of H. contortus DAF-12 nuclear receptor. 370,000 tested, 1.4% active. HEK293 hcDAF-12 lit1-tk-luc reporter, luminescence; 0% DMSO, 100% Δ7-dafachronic acid. activation, % at 6.8 µM;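 active = activation above the mean of all tested compounds plus 3 SD, cut at about 5.5% in these data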
Hits are given with their value; . = inactive; / = not tested or not shown. Sampled rows, rich in hits. Any-hit rate of the full collection: about 4.8%.

SMILES	DAX1 inh-1	SMARCA2 act	ssDAF12 agonist	DAX1 inh-2	hgDAF-12 ag	hcDAF-12 act
O=C1N/C(=C/c2ccsc2)C(=O)N1c1ccccc1	.	.	.	.	11.8	.
O=[N+]([O-])c1ccc2nc(N3CCCC3)sc2c1	.	.	.	.	.	.
Clc1cccc(NCc2ccccc2)n1	.	.	.	4.9	.	.
Cc1ccccc1C(=O)Nc1nnc(SCC(=O)NCc2ccco2)s1	8.0	.	.	.	11.8	5.9
Cc1ccc(S(=O)(=O)N2CCN(c3cnn(C)c(=O)c3Cl)CC2)cc1	.	.	.	.	.	.
O=C1CCCC(=O)C1=C1SCCCS1	.	.	.	4.5	.	.
Brc1c(-c2ccc3c(c2)OCO3)nc2ncccn12	.	.	.	.	.	.
C[C@H]1[C@@H](OC(=O)Nc2cc(Cl)ccc2Cl)CC[C@@]23CCCN2C(=O)CCC[C@@H]13	/	/	.	/	.	.
COc1ccc(-c2ccc(S(=O)(=O)N3CCCC3)cc2)cc1	.	.	.	5.2	.	.
CCOC(=O)N1CCN(C(=O)C[C@H]2C[C@@]3(C(=O)OC)C(=C[C@H](C(C)C)O[C@@H]3C3CC3)N(CCc3ccc(OC)c(OC)c3)C2=O)CC1	.	.	.	/	.	.
COC(=O)c1ccc(NC(=S)Nc2ccccn2)cc1	.	.	.	.	12	.
CN(C)CCNC(=O)c1sc2cccc(F)c2c1Cl	.	.	.	.	.	.
O=C(O)c1cccc(COc2ccccc2Cl)c1	4.5	.	.	.	.	.
O=[N+]([O-])c1cc2c(cc1CN1CCN(CCOCCO)CC1)OCO2	.	.	.	4.4	.	.
CCN=c1scc(-c2ccccc2)n1/N=C/c1ccccn1	/	/	/	.	/	/
Cc1cc2nc(C(C)(C)C)c(Cc3cccc(Cl)c3)n2c(C)c1Br	.	.	.	/	.	.
CC(NC(=O)CN(C)S(=O)(=O)c1ccc(Br)s1)c1ccccc1 (stereo not drawn)	.	.	.	.	.	.
CCOc1cccc(C(=O)NC(=S)Nc2ccc3c(c2)OCCO3)c1	.	.	.	.	.	.
Cc1cc(N2Cc3ccccc3C2)ccc1C=O	.	.	.	.	13.1	.
C[C@@H]1CN([C@@H](C)CO)C(=O)c2c(c3ccccc3n2C)-c2ccccc2CO[C@H]1CN(C)C(=O)[C@H](Cc1ccccc1)N(C)C	.	.	.	.	.	.
CCOC(=O)CSc1nc(=O)n2ccccc2n1	.	.	.	.	.	.
CN1CCCC(C)(C(=O)Nc2ccc3scnc3c2)C1 (stereo not drawn)	.	.	.	/	.	.
O=C(O)C(Cc1ccccc1)N1C(=O)C=CC1=O (stereo not drawn)	.	.	.	.	.	.
CCCCCn1nc(C)c(/C=N/NC(=O)c2ccoc2C)c1C	3.6	.	.	.	12.6	.
CC(=O)c1ccc(NC(=S)NCc2cccnc2)cc1	.	.	.	6.1	.	.
SMILES	DAX1 inh-1	SMARCA2 act	ssDAF12 agonist	DAX1 inh-2	hgDAF-12 ag	hcDAF-12 act
COc1cccc(CNS(=O)(=O)c2c(C(=O)N3CCCCC3)c(C)n(C)c2C)c1	.	.	.	.	.	.
COc1cc(NC(=O)C(C)C)ccc1NC(=O)c1cc2ccccc2o1	.	.	.	6.1	.	.
CC(C)CN1C(=O)CSCC1(C)C(=O)NCc1ccccc1 (stereo not drawn)	.	.	.	/	.	.
COc1ccc(C)cc1Nc1nc(N)c2ccccc2n1	.	.	.	.	.	.
COc1cc(NC(=S)NC(=O)C(C)C)ccc1NC(=O)c1cc2ccccc2o1	.	.	.	.	.	.
CCCCCc1nnc(NC(=O)C2COc3ccccc3O2)s1 (stereo not drawn)	.	.	.	.	.	5.6
O=C(Nc1ccc2c(c1)OCO2)C1COc2ccccc2O1 (stereo not drawn)	.	.	.	.	.	.
Cc1csc(NC(=O)c2cc3c(s2)CCCCC3)n1	.	.	.	.	.	.
COc1ccccc1N(C)S(=O)(=O)c1ccc(C(=O)N(C)Cc2ccc(Cl)s2)cc1	.	.	.	.	.	.
N#Cc1ccccc1N1CCN(C(=O)c2ccc(NC(=O)c3ccc(Br)o3)cc2)CC1	/	/	/	.	/	/
Cc1cccc(NC(=O)Nc2ccc(F)cc2)n1	.	.	.	.	.	.
O=C(NC(=S)Nc1ccc(Br)c(Cl)c1)C1CC1	.	.	.	.	.	5.8
O=c1ccn([C@@H]2O[C@H](CNS(=O)(=O)c3csc(-c4ccno4)c3)[C@@H](O)[C@H]2O)c(=O)[nH]1	.	.	.	.	.	.
COc1ccccc1NC(=S)NNC(=O)c1ccccc1	.	.	.	.	11	.
Cc1cccc(/C=C(\c2nc3ccccc3[nH]2)S(=O)(=O)c2ccccc2)c1	.	.	.	.	.	.
CCN(CC)S(=O)(=O)c1ccc(-c2nnc(SCC(=O)Nc3cc(OC)cc(OC)c3)o2)cc1	.	.	.	.	11	.
CCN1C(=O)Nc2cccc3cccc1c23	.	.	.	4.8	.	.
COCCNC(=O)c1cc(-c2cccc(OC)c2)on1	.	.	.	.	11	.
Nc1ncccc1OCc1ccc(Br)cc1	.	.	.	.	11.0	.
CC(/C=N/NC(=O)c1ccccc1F)c1ccccc1 (stereo not drawn)	.	.	.	6.6	11	.
COc1cccc(-c2cc3nc(NCc4cccnc4)n(C)c(=O)c3s2)c1	.	.	1.0	/	.	.
COC(=O)c1ccc(NC(=O)c2ccc(OC(C)=O)c(OC)c2)cc1	4.0	.	.	.	.	.
O=c1[nH]c2ccccc2cc1-c1nnn(-c2ccc(Cl)c(Cl)c2)n1	.	.	.	.	.	.
COc1ccc(OC)c(NC(=O)C2(C)CCN2CCc2ccccc2)c1 (stereo not drawn)	.	.	.	/	.	.
CCOC(=O)c1[nH]c2ccc(OC)cc2c1NC(=O)c1ccccc1C(=O)O	.	.	.	4.3	.	.
COc1ccc(/C=C/C(=O)Nc2ccccc2C(=O)N2CCCC2)cc1	.	.	.	.	.	.
CCN(C)C1CN(Cc2cn(Cc3ccc(C(F)(F)F)cc3)nn2)S(=O)(=O)C1 (stereo not drawn)	4.1	.	.	/	.	.

Screening results deposited in PubChem BioAssay by The Scripps Research Institute Molecular Screening Center.
